From PubChem BioAssay (EPA / NIEHS) come the findings set out here.

Assay [1] can be described thus: CCTE_Deisenroth_AIME_384WELL_CTox_Active: Cytotoxicity Assessment (CTOX) in CCTE's 384-well Estrogen Receptor Transactivation Assay with AIME metabolic competence (metabolism positive), Deisenroth Lab (AID 2284037).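 Also: chemicals first conditioned 2 h by alginate-bound induced rat liver S9 before cells; activity means signal loss indicating cell death.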 The essentials:
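Chemicals pre-incubated 2 hours with alginate-immobilised phenobarbital/beta-naphthoflavone-induced male Sprague Dawley rat liver S9, then conditioned medium applied 24 hour to VM7Luc4E2 cells. Viability by fluorogenic protease substrate; 10-point series 0.002 - 200 uM.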

The target of assay [2] is Estrogen receptor (Homo sapiens) (UniProt P03372). The assay is described as follows: CCTE_Deisenroth_AIME_384WELL_LUC_Inactive: CCTE's 384-well Estrogen Receptor Transactivation Assay without AIME metabolic competence (ERTA luciferase; metabolism negative), Deisenroth Lab (AID 2284038).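 Also: hits raise estrogen receptor luciferase signal so potencies reflect agonists.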 The essentials:
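Metabolism-negative mode: chemicals (10-point, 0.002–200 uM) held 2 h with alginate-water microspheres, then conditioned medium applied to VM7Luc4E2 cells for 24 h. Luciferase induction referenced to 17beta-estradiol.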

The nature of assay [3]: CCTE_Deisenroth_AIME_384WELL_CTox_Inactive: Cytotoxicity Assessment (CTOX) in CCTE's 384-well Estrogen Receptor Transactivation Assay without AIME metabolic competence (metabolism negative), Deisenroth Lab (AID 2284039).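 Also: cell viability via live-cell protease substrate cleaved to fluorescent probe; cells exposed 24 h to medium preincubated 2 h with alginate-water beads without S9; loss of fluorescence signal means loss of viability.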 Summed up:
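VM7Luc4E2 human breast cells received conditioned medium from a 2 h incubation of chemical with alginate-water microspheres (no S9), then were exposed 24 h. Viability was read as protease-substrate cleavage to a fluorescent probe; loss of signal was fitted bidirectionally over 0.002–200 uM.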

Assay [4] has as its target Estrogen receptor (Homo sapiens) (UniProt P03372). As to the kind of experiment: CCTE_Deisenroth_AIME_384WELL_LUC_Shift: CCTE's 384-well Estrogen Receptor Transactivation Assay with AIME metabolic competence data shift (ERTA luciferase; difference in metabolism positive and negative), Deisenroth Lab (AID 2284041; active = hit-call score of the fitted dose curve at least 0.9, where 1 is the maximum; inactive = score below 0.9;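 also: shift is response with S9 minus without S9 so positive means metabolism raised ER signal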). The essentials: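 Chemicals (0.002–200 uM, 10 points) pre-incubated 2 h with alginate-encapsulated induced male Sprague Dawley rat liver S9 or S9-free, then medium applied 24 h to VM7Luc4E2 cells; luciferase. Endpoint is per-concentration difference, S9-positive minus negative.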

In the next assay the test system is DIO2 (gene 1734). As to the kind of experiment: CCTE_GLTED_hDIO2: CCTE's human Deiodinase 2 (DIO2) Inhibition Assay, Great Lakes Toxicology and Ecology Division (GLTED) Lab (AID 2284050). Summed up:
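hDIO2 enzyme + test chem, 3 h → free iodide from substrate; step 2: Sandell-Kolthoff (Ce IV reduction by As, iodide-catalysed), spectrophotometric read. Triplicate plates; DMSO = baseline.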

In the next assay the test system is DIO3 (gene 1735). As to the kind of experiment: CCTE_GLTED_hDIO3: CCTE's human Deiodinase 3 (DIO3) Inhibition Assay, Great Lakes Toxicology and Ecology Division (GLTED) Lab (AID 2284055).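 Also: potency is for inhibition seen as loss of released iodide signal.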 The essentials:
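Absorbance from the Sandell-Kolthoff reaction reports iodide released by human DIO3 during a 3-hour incubation with chemical. Inhibition scored as signal loss against DMSO controls.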

Structures are written as SMILES. Inconclusive results are not listed. Calls of active or inactive are those of the source. The calls were made as follows, unless noted: active = hit-call score of the fitted dose curve at least 0.9, where 1 is the maximum; inconclusive = response in the unintended direction; inactive = score below 0.9.

The AC50 is the concentration at which the activity in the assay is half-maximal.

Chain of Estrogen receptor (Homo sapiens) (P03372 whole entry, looked up): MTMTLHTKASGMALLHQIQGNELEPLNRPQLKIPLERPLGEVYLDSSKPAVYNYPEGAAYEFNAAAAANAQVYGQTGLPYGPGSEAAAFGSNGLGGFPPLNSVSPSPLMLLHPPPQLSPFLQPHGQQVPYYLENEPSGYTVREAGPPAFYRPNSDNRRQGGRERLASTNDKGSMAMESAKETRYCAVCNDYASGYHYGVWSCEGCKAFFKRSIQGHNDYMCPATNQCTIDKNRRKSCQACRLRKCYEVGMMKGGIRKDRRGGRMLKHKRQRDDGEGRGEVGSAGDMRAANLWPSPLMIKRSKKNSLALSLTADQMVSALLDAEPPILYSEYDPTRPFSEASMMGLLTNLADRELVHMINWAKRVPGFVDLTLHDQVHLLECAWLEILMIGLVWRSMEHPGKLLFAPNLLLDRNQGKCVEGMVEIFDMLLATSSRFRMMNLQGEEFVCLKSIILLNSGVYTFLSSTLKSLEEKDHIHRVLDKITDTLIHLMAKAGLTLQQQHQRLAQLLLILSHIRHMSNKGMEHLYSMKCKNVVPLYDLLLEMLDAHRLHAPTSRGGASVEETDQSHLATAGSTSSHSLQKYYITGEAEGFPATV

With `CCCCCCCCCCCCc1ccc(O)cc1`, the AC50 in assay [1] is 72.1 µM (active); in assay [2], 1.01 µM (active); in assay [3] it was 86.1 µM (active); in the assay on DIO2 (gene 1734) it was 69.7 µM (active); in the assay on DIO3 (gene 1735), 11.2 µM (active). Also, the outcome in assay [4] was inactive.

Consider `C/C=C/C=C/CCCCCCCO`, for which the compound was called inactive in assay [1], in assay [2] and in assay [4]. For the same compound, the figures for the AC50 (in assay [3]; in the assay with DIO2 (gene 1734); in the assay on DIO3 (gene 1735)) were 151 µM (active), 19.9 µM (active) and 16.4 µM (active), respectively.

For `O=C(O)/C=C/c1ccccc1`, the compound was called inactive in assay [1], in assay [2], in assay [3] and in assay [4].

Regarding `C[Si](C)(C)N[Si](C)(C)C`, the result in assay [1], in assay [2], in assay [3] and in assay [4] was inactive.

Consider `CCCCCCCCCCCCCCCCCCOS(=O)(=O)O`, for which the compound was called inactive in assay [1], in assay [2], in assay [3] and in assay [4]. Further, the AC50 in the assay with DIO2 (gene 1734) is 40.6 µM (active); in the assay with DIO3 (gene 1735), 3.04 µM (active).

Take `O=c1c(O)c(-c2ccc(O)cc2O)oc2cc(O)cc(O)c12`: the AC50 in assay [1] is 100 µM (active); in assay [2], 109 µM (active); in assay [3] it was 146 µM (active); in the assay with DIO2 (gene 1734), 55.4 µM (active); with DIO3 (gene 1735), 33.5 µM (active). The outcome in assay [4] was inactive.

Consider `CC1=NN(c2ccc(S(=O)(=O)O)cc2)C(=O)C1N=Nc1ccccc1` (stereo not drawn), for which the AC50 in assay [1] was 159 µM (active). In addition, the compound was called inactive in assay [2], in assay [3] and in assay [4].

With `O=C(Nc1ccccc1)c1cc(Cl)ccc1O`, the AC50 in assay [1] is 33.4 µM (active); in assay [3], 0.484 µM (active). For the same compound, the result in assay [2] and in assay [4] was inactive.

Regarding `CCCC(CC)c1ccccc1` (stereo not drawn), the outcome in assay [1], in assay [2], in assay [3] and in assay [4] was inactive.

For `O=C(O)CCC(=O)O`, the result in assay [1], in assay [2], in assay [3] and in assay [4] was inactive.

On to `C=C(C)C1CC=C(C)CC1` (stereo not drawn), for which the call in assay [1], in assay [2], in assay [3] and in assay [4] was inactive.

On to `CC(C)c1cc(C(C)C)cc(C(C)C)c1`, for which the call in assay [1], in assay [2], in assay [3] and in assay [4] was inactive.

As for `O=C(Oc1ccccc1)c1ccccc1O`, the call in assay [1] and in assay [3] was inactive. Also, the AC50 in assay [2] was 53.4 µM (active); in assay [4], 38.4 µM (active).

Regarding `O=S(=O)(O)c1ccc(N=Nc2c(O)ccc3ccccc23)cc1`, the results for the AC50 in assay [1] and in assay [3] were 71.3 µM (active) and 72.8 µM (active), respectively. In addition, the outcome in assay [2] and in assay [4] was inactive.

For `Nc1ccc(C(=O)O)cc1`, the compound was classed as inactive in assay [1], in assay [2], in assay [3] and in assay [4].
